Laboratory results published in PubChem BioAssay (NCI).
The panel holds about 83,000 compounds, 20% with a hit somewhere; the sample as a whole holds those more often.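 Note: values are percent growth. 100 is the growth of untreated cells, values between 100 and 0 indicate rising inhibition; between -100 and 0 indicates cell death.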 A number with no mark means an inactive call. Active and inactive are the calls of the source. Rule for the calls: active = growth percent below 10; inactive = the rest.

Tests used:
Test in all cases: NCI-60 one-dose screen, 48 h (100 = growth as untreated, 0 = no growth, -100 = all killed)
Details in all cases: 10 µM unless noted
[1] = test system: T-47D breast
[2] = test system: BT-549 breast
[3] = test system: MDA-MB-435 melanoma
[4] = test system: SW-620 colon
[5] = test system: MCF7 breast
[6] = test system: HCT-116 colon
[7] = test system: HCC-2998 colon
[8] = test system: KM12 colon

Row | SMILES | growth [1] | growth [2] | growth [3] | growth [4] | growth [5] | growth [6] | growth [7] | growth [8]
1 | CC(C)(C)NCC(O)COc1c(Br)c(Br)c(Br)c2c1OC(C)(C)C2 (stereo unspecified) | -26.4% (active) | 32.7% | -68.6% (active) | -97.5% (active) | -74.2% (active) | -26.5% (active) | -74.9% (active) | -80.7% (active)
2 | N#Cc1c2c(c(N)[nH]c1=O)C(=O)NC2(O)c1ccccc1 (stereo unspecified) | 103% | 105% | 109% | 111% | 99.6% | 104% | 101% | 102%
3 | Nc1ncnc2c1c(-c1ccc(Oc3ccccc3)cc1)nn2C[C@H]1SSC[C@@H]1O | -20.3% (active) | 78.1% | -92.9% (active) | 51.1% | 14.5% | 13% | 72.1% | 32.6%
4 | CCn1c(SCC(=O)c2ccc(Br)cc2)nnc1-c1cc2c([nH]c3ccccc32)c(-c2cccc(O)c2)n1 | 29.4% | 71.9% | 31.3% | 94.1% | 40.5% | 70.1% | 98.4% | 66.5%
5 | COc1cc(NC(=O)C#Cc2ccccc2)c(OC)cc1Cl | 71.1% | 51.3% | 59.3% | 23.9% | 22.6% | 21.9% | 90.9% | 49.7%
6 | O=C(Nc1cccc(-n2ccc3c(NC(=O)c4ccccc4)nccc32)c1)c1cc(N2CCOCC2)cc(C(F)(F)F)c1 | 66.3% | -13.1% (active) | -13.3% (active) | 14.2% | 21.3% | 1.44% (active) | 28.8% | -3.61% (active)
7 | COc1ccc(-c2ccc(NC(=O)Nc3ccc(Cl)c(C(F)(F)F)c3)c(C)n2)cc1 | 21.5% | 66.2% | 71.9% | 67% | 36.7% | 23.7% | 69.2% | 37.4%
8 | C#C[C@H](O)/C=C/CCCCCCC#C[C@H](O)CC[C@@H](O)C#CCCCCCC/C=C/[C@@H](O)C#C | 76% | 93.9% | 92.5% | 71.9% | 68.5% | 57.3% | 95.2% | 93.2%
9 | CCOC(=O)CSc1nnc(-c2cc3c([nH]c4ccccc43)c(-c3cccc(O)c3)n2)n1-c1ccc(C)cc1 | -5.32% (active) | 101% | 16.4% | 67.1% | 35.3% | 50% | 83.7% | 76.3%
10 | COc1ccc(-c2nn(-c3ccc(NC(=O)c4cc(Cl)cc(Cl)c4)cc3)cc2-c2ccncc2)cc1Cl | 67.4% | 66.8% | 68.6% | 68.6% | 73.7% | 55.7% | 49.6% | 29.7%
11 | O=C(Nc1cccc(-n2ccc3c(NC(=O)c4ccccc4)nccc32)c1)Nc1ccc(Cl)c(C(F)(F)F)c1 | 54.3% | -5.15% (active) | -15.4% (active) | 25.2% | 19.5% | 3.34% (active) | 17.2% | -16.4% (active)
12 | O=c1c2ccccc2sc2c(NCCN3CCOCC3)nc3ccccc3c12 | 52.2% | 73.7% | 70.1% | 18% | 43.7% | 42.5% | 54.2% | 30%
13 | c1ccc(CNCCN(CCNCc2ccccn2)Cc2ccc3ccccc3c2)nc1 | -4.67% (active) | 30.3% | 11.4% | 13% | 3.36% (active) | -9.29% (active) | -18.3% (active) | 12.5%
14 | CC(=O)Cc1cccnc1 | 96.2% | 92.4% | 110% | 97.1% | 101% | 81.6% | 108% | 105%
15 | C#CCn1c(-c2cc(OC)c(OC)cc2Br)nc(-c2ccccc2)c1-c1ccccc1 | 39.3% | 60.7% | 6.82% (active) | 23.9% | 19.4% | 19.9% | 66.8% | 20%
16 | NC(=NCCCOc1ccc(F)cc1)Nc1ccc(Cl)c(Cl)c1 | 29.2% | 91.2% | 79% | 60.4% | 18.1% | 45.6% | -45.7% (active) | 76.5%

Row | SMILES | growth [1] | growth [2] | growth [3] | growth [4] | growth [5] | growth [6] | growth [7] | growth [8]
17 | O=C(Nc1ccc(F)cc1)Nc1ccc(Br)c(C(F)(F)F)c1 | -4.72% (active) | 15.5% | 6.46% (active) | 19.8% | 1.94% (active) | 4.58% (active) | 11.8% | 13.8%
18 | Cc1cccc(NC(=O)CCc2ccc(N3C(N)=NC(N)=NC3(C)C)cc2)c1 | 73.1% | 45.8% | 25.9% | 33.5% | 29.3% | 18.9% | 33.3% | 22.7%
19 | O=C1c2ccccc2C(=O)c2c(NCCN=Cc3c(O)ccc4ccccc34)cccc21 | 75% | 106% | 96% | 79.3% | 72.6% | 45.5% | 95.7% | 89%
20 | CC(CCC(=O)O)[C@H]1CCC2C3C(=O)C[C@@H]4CC(=O)CC[C@]4(C)C3CC(=O)[C@@]21C (stereo partly specified) | 97% | 112% | 96.5% | 98.7% | 105% | 112% | 103% | 108%
21 | COc1cc(-c2nc(N)n(CC(=O)Nc3ccc(/C(C)=N\O)cc3)n2)cc(OC)c1OC | 91.2% | 108% | 82% | 95.2% | 89.2% | 101% | 102% | 97.3%
22 | O=c1c(-c2ccc3c(c2)OCO3)coc2c(CO)c(O)ccc12 | 19.2% | -43% (active) | 49.9% | 38.1% | 20.6% | -8.96% (active) | 4.46% (active) | 26.8%
23 | COc1cc(/C=C/C(=O)N2CCC=CC2=O)cc(OC)c1OC | 25.6% | 58.3% | 57.2% | 29.3% | 15.3% | 6.96% (active) | 100% | 66.6%
24 | CCCCOc1nc2ccc(Cl)cc2cc1/C=C/C(=O)/C=C/c1ccc(OC)cc1 | 86.8% | 93.6% | 9.64% (active) | 107% | 30.7% | -25.4% (active) | 92.7% | 84%
25 | CCc1cccc(-c2ccccc2)c1 | 110% | 97.1% | 109% | 99.8% | 105% | 98.8% | 110% | 102%
26 | Cc1ccc(NC(=O)CN2CCOCC2)cc1Cl | 88.7% | 77% | 100% | 98.5% | 91.8% | 80.5% | 96.8% | 103%
27 | CCN(CC)CCN1C(=O)c2c(c3c4ccccc4[nH]c3c3[nH]c4ccccc4c23)C1=O | 81.8% | 83% | 95.6% | 46.9% | 62% | 67% | 53.1% | 85.2%
28 | Nn1c(SCC(=O)Nc2cc(Cl)c(Cl)cc2Cl)nnc1-c1cc(F)c(Cl)cc1Cl | 97.5% | 87.4% | 91.2% | 106% | 78.8% | 91.2% | 139% | 110%
29 | COc1ccc(Cl)cc1NC(=O)c1cc2c(n1C)-c1nc(NC(=O)C(C)C)sc1CC2 | 68.2% | 53% | 93.8% | 90.5% | 84.5% | 44.6% | 122% | 92.7%
30 | CN(C)c1ccc(/C=N/N=C(N)N)cc1 | 81.9% | 93.3% | -13.9% (active) | 37.4% | 31.9% | 52.8% | 68.2% | 42.6%
31 | C=C1C(=O)O[C@H]2[C@H]1CC/C(COC(=O)OC/C1=C/CC[C@@]3(C)O[C@H]3[C@H]3OC(=O)[C@@H](CN(C)C)[C@@H]3CC1)=C\CC[C@@]1(C)O[C@@H]21 | -15.2% (active) | -1.01% (active) | 2.87% (active) | -56.5% (active) | -29.7% (active) | -72.7% (active) | 79.8% | 37.9%
32 | C=C1C(=O)O[C@H]2[C@H]1CC/C(C(=O)Nc1ccc(OC)c(C(N)=O)c1O)=C\CC[C@@]1(C)O[C@@H]21 | 16.9% | 30.4% | 60.6% | 23.8% | 31.1% | 23.8% | 102% | 85%
